PubChem BioAssay
Calls of active or inactive are those of the source.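 How the source made its calls, unless noted: active means NADPH fluorescence slope more negative than the mean of all samples by about 3 SD, 99.7% confidence; inactive means the rest.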

Key:
[1] = inhibitors of TNFa-induced NFkB p65 translocation, primary screen, imaging, HUVEC, MLSMR starter and 10KST1 sets (AID 438;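 active means inhibition above 20% together with a positive visual image hit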;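 further: compound added about 3h40 before a 20 min TNFalpha stimulation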;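 on inhibition: signal is the nuclear over cytoplasmic p65 intensity ratio per well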); details: HUVEC TNFa-induced p65 nuclear translocation; cell count: measured here: nuclei count (cytotoxicity indicator), at 2.08 µM; inhibition: at 2 µM, stronger effect = higher value, 0% TNFa-plus-vehicle, 100% no-TNFa wells
[2] = reduction of polyQ htt aggregates in cells – imaging, exon1htt(103Q)mCFP cells, high-content imaging, primary screen (AID 483;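 active means visual image review flags a hit and inhibition of aggregation exceeds 20%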;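 further: compound exposure lasted 3 days before fixation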;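 on nuclei count: percent of the per-plate median nuclei count of sample wells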); details: exon1htt(103Q)mCFP cell line, aggregate imaging, at 2 µM; inhibition of aggregation: stronger effect = higher value; nuclei count: measured here: cell count, toxicity
[3] = endothelial E-selectin expression blockers – imaging, HUVEC, immunofluorescence, MLSMR starter and 10KST1 sets, primary screen (AID 487;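 active means visually confirmed hit in the image check and inhibition above 20%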;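 on inhibition: signal is fraction of cell area covered by stained E-selectin grains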;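 on nuclei count: 100% = median nuclei count of all wells on the same plate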); details: HUVEC TNFalpha-induced E-selectin immunofluorescence imaging, at 2 µM; inhibition: stronger effect = higher value; nuclei count: measured here: cell number, toxicity
[4] = target: Voltage-gated potassium channel subunit beta-2 (Rattus norvegicus) (UniProt P62483); assay: inhibitors of rat Kvbeta2 reductase activity – biochemical, NADPH fluorescence, primary screen (AID 622;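 active means fluorescence slope higher than the sample average by over 3 SD, cut at about -0.22 in these data, passing the limit was not always enough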;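 further: slope of raw intensity against log time taken from 70 to 1610 s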); details: recombinant KvBeta, 4-cyanobenzaldehyde reduction, at 10 µM, stronger effect = higher value
Voltage-gated potassium channel subunit beta-2 (Rattus norvegicus), sequence (P62483 whole entry, looked up): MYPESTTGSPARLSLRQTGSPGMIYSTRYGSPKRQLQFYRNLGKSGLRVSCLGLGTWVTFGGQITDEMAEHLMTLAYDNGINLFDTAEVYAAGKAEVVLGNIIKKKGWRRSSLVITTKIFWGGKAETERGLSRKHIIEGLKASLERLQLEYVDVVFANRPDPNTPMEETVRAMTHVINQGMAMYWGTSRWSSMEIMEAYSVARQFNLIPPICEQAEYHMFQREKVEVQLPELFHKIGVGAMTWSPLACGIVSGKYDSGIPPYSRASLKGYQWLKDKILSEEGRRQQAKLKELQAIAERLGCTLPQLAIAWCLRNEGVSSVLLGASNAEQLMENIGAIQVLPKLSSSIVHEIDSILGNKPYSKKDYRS

[5] = target: Voltage-gated potassium channel subunit beta-2 (Rattus norvegicus) (UniProt P62483); assay: enhancers of rat Kvbeta2 NADPH turnover – biochemical, NADPH fluorescence, primary screen (AID 623); details: Recombinant KvBeta, NADPH fluorescence decrease slope, 10 min; at 10 µM; stronger effect = lower value;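 further: fluorescence intensity change per second fitted from 20 to 320 s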
[6] = target: Alpha-2C adrenergic receptor (Homo sapiens) (UniProt P18825); assay: compounds altering alpha2C-coupled GIRK flux – cell-based, HEK293 alpha2C/GIRK1/2, thallium flux, primary screen (AID 624;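 active means fluorescence slope after compound addition differing from the mean of all screened samples at 99.7% confidence, in either direction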;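 further: slope of fluorescence ratio to pre-addition baseline per second over 15 to 24 s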); details: thallium flux BTC fluorescence, at 10 µM, actives lie on both sides
Alpha-2C adrenergic receptor (Homo sapiens), sequence (P18825 whole entry, looked up): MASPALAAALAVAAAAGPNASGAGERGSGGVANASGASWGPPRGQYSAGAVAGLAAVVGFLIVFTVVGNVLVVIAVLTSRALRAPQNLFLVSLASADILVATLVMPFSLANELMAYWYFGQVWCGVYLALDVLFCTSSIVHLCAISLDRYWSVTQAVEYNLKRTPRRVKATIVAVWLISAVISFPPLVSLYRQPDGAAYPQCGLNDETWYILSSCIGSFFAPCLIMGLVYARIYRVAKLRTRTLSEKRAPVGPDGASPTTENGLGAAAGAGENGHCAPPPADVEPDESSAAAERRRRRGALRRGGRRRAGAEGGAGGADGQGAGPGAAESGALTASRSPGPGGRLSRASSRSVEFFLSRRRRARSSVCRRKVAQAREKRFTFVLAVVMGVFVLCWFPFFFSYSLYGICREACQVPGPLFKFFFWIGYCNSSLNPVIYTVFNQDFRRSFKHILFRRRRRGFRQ

[7] = blockers of RIG-like receptor reporter activation – cell-based, Sendai virus stimulus, luciferase, 10K MLSCN set, TLR/RLR signaling modifier project, primary screen (AID 602276;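 active means inhibition at or above 50% at 10 µM; inactive means inhibition below 50%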;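 further: firefly luciferase from ISG56 promoter only with Renilla not read in this screen; 0% = Sendai virus plus DMSO and 100% = medium plus DMSO without virus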); details: HEK293 RL24 IRF3 luciferase reporter, at 10 µM, stronger effect = higher value
[8] = TLR3 IRF3 reporter activation blockers – cell-based, poly I:C stimulus, luciferase, 10K MLSCN set, primary screen (AID 602277;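 active means inhibition of the reporter signal at or above 50%; inactive means inhibition below 50%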); details: HEK293-TLR3 RL24 IRF3 luciferase reporter, at 10 µM, stronger effect = higher value

| Structure (SMILES) | cell count [1] | inhibition [1] | inhibition of aggregation [2] | nuclei count [2] [%] | inhibition [3] | nuclei count [3] [%] | fluorescence slope [4] | NADPH fluorescence slope [5] | slope [6] | inhibition [7] | inhibition [8] |
| --- | --- | --- | --- | --- | --- | --- | --- | --- | --- | --- | --- |
| COc1ccc(-c2c3c(=O)n(C)c(=O)n(C)c3cn2-c2cccc(OC)c2)cc1 | 430 | 5.2% (inactive) | 5.3% (inactive) | 110 | -50.3% (inactive) | 99.9 | -0.605 (inactive) | 6.5e-06 (inactive) | 0.00638 (inactive) | -0.838% (inactive) | 0.686% (inactive) |
| COc1ccc(C(=O)CN2C(=O)NC3(CCCc4ccccc43)C2=O)cc1OC (stereo not drawn) | 412 | -9% (inactive) | 2.7% (inactive) | 94.1 | 35.3% (inactive) | 87.2 | -0.51 (inactive) | -2.4e-05 (inactive) | 0.00564 (inactive) | 15.1% (inactive) | 13.4% (inactive) |
| O=C(Nc1ccon1)c1cc(-c2ccccc2)nc2ccccc12 | 364 | -8% (inactive) | 22.5% (inactive) | 98.4 | -48.5% (inactive) | 116 | -0.286 (inactive) | -6.3e-05 (inactive) | 0.00497 (inactive) | -24.1% (inactive) | 99.8% (active) |
| COc1ccc(NC(=O)CSc2nc3c(c(=O)n2-c2ccc(F)cc2)SCC3)c(OC)c1 | 339 | 0.6% (inactive) | -14.2% (inactive) | 109 | -407% (inactive) | 114 | -0.474 (inactive) | -1.7e-05 (inactive) | 0.00491 (inactive) | 19.4% (inactive) | 26.7% (inactive) |
| COc1ccccc1-c1cc(C(=O)Nc2cc(C)nn2-c2ccccc2)no1 | 478 | -9.3% (inactive) | -24.6% (inactive) | 111 | 4.5% (inactive) | 109 | -0.381 (inactive) | -2e-05 (inactive) | 0.00489 (inactive) | -1.99% (inactive) | 16% (inactive) |
| Nc1nc(N2CCN(C/C=C/c3ccccc3)CC2)nc2ccccc12 | 563 | 7.3% (inactive) | 2% (inactive) | 69.5 | -58.8% (inactive) | 139 | -0.607 (inactive) | -2.5e-05 (inactive) | 0.00297 (inactive) | 4.65% (inactive) | 7.48% (inactive) |
| CC(=O)Nc1cccc(NC(=O)C2CCCN2C(=O)Nc2ccc(C)cc2)c1 (stereo not drawn) | 789 | -3.2% (inactive) | 0.5% (inactive) | 89.4 | -3.5% (inactive) | 111 | -0.507 (inactive) | -4.3e-06 (inactive) | 0.0061 (inactive) | -9.54% (inactive) | 20.3% (inactive) |
| O=C(C1CCC(CNS(=O)(=O)c2cccc3cccnc23)CC1)N1CCCC1 (stereo not drawn) | 711 | 5.5% (inactive) | -15.3% (inactive) | 67.8 | -43.8% (inactive) | 112 | -0.549 (inactive) | -1.6e-05 (inactive) | 0.00608 (inactive) | -0.546% (inactive) | 14.6% (inactive) |
